High-throughput results deposited in PubChem by several laboratories.
A selection: hits, their analogues and other compounds. The true share with any hit is near 4%.
Mtb UGM inh = Mtb UDP-galactopyranose mutase inhibition. P9WIQ1. purified UGM, fluorescence polarization probe displacement. inhibition, % at 10 µM. actives 0.06% (n = 320,000). AID 504406; in the data active = inhibition above about 10%, passing the limit was not always enough
Rv3671c inh = inhibitors of M. tuberculosis serine protease Rv3671c; P9WHR9; inhibition, % at 5.96 µM; actives 0.048% (n = 320,000); AID 2606; in the data active = inhibition above about 38%;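 note: extracellular domain of Rv3671c used as enzyme; 0% = enzyme with DMSO and 100% = no enzyme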
Target sequence (P9WHR9 whole entry, looked up, the tested form may be a part): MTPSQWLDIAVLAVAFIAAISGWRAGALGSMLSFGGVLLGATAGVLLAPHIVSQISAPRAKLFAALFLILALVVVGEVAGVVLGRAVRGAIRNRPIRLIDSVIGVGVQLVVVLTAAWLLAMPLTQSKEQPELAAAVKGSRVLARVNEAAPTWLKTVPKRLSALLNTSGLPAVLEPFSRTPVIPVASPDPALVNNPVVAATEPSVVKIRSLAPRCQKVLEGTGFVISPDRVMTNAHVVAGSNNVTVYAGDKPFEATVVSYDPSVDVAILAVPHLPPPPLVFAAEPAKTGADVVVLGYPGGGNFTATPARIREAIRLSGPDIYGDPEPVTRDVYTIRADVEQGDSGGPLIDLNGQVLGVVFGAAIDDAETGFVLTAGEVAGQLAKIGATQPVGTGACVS
FBA Mtb inh = inhibits M. tuberculosis FBA enzyme; AID 588726; purified M. tuberculosis FBA, fluorescence read-out; actives 2.3% (n = 360,000); P9WQA3; inhibition, % at 1 µM; in the data active = inhibition above about 27%;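 note: 0% = vehicle and 100% = reference inhibitor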
RecA intein inh = Mtb RecA intein splicing inhibition | cell-free RecA intein splicing, fluorescence | inhibition, % (concentration not given with the values) | actives 0.75% (n = 290,000) | AID 2221; in the data active = inhibition above about 30%;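 note: 0% = vehicle wells and 100% = reference inhibitor control wells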
GDH-TPI counter = inhibits GDH-TPI coupling enzymes, artifact for Mtb FBA screen. AID 588335. GDH-TPI coupled enzyme counterscreen, NADH absorbance. inhibition, % at 4.8 µM. actives 1.2% (n = 360,000); in the data active = inhibition above about 30%;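 note: 0% = DMSO wells and 100% = wells lacking the enzyme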
Mtb betalactam = beta-lactam sensitization of Mtb H37Rv; inhibition, % at 25 µM; M. tuberculosis H37Rv growth with meropenem, percent inhibition; actives 0.27% (n = 330,000); call rule not given here;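 note: growth measured after seven days incubation then overnight dye step; 0% = bacteria only wells and 100% = bacteria with antibiotic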
* = called active by the depositor; · = no result given; + = active, no number.

SMILES | Mtb UGM inh | Rv3671c inh | FBA Mtb inh | RecA intein inh | GDH-TPI counter | Mtb betalactam
Cc1[nH]c(C)c(S(=O)(=O)N2CCN(c3ccc(Cl)cc3)CC2)c1C(=O)N1CCCC1 | 0.5 | 4.0 | 1.2 | 0.6 | -5.2 | 8.0
CCC(CC)C(=O)Nc1ccc(-c2cn3cccnc3n2)cc1 | -2.2 | -3.0 | + | -0.8 | 24.8 | 3.9
CCOC(=O)C1CCN(C(=O)c2ccc(C)o2)CC1 | -0.3 | -1.5 | -1.4 | · | -1.7 | 1.6
COc1ccc(-c2oc3ccccc3c2C(=O)OCc2ccc([N+](=O)[O-])cc2)cc1 | 1.8 | -5.5 | 2.4 | 0.5 | 2.2 | 2.5
CCCCCCCCCCC(C(=O)O)C1(C(=O)O)CCC(=O)O1 (stereo unspecified) | · | · | -0.2 | · | 1.4 | ·
Cn1ccc(C(=O)N/N=C/c2cccnc2)n1 | 9.1 | -2.9 | -4.0 | · | -11.8 | 1.3
Cc1ccc(NC(=O)CNC(=O)Cn2cnc3sc(C)c(C)c3c2=O)cc1F | 4.8 | -9.5 | -0.3 | -22.7 | 3.0 | -3.5
CNC(=O)CCc1[nH]c2ccccc2c1Sc1ccccc1 | -1.9 | -0.6 | -0.4 | 1.9 | 4.4 | -0.8
C#CCn1c(=NC(=O)c2cccs2)sc2cccc(OC)c21 | 3.1 | -37.0 | 6.4 | -5.0 | 30.8* | 7.8
O=C(N/N=C/c1ccccn1)c1sc2ccccc2c1Cl | 2.0 | 7.6 | -7.3 | 4.3 | 35.2* | 84.8
OC[C@H]1O[C@@H](c2nc(-c3ccc(CN4CCOCC4)cc3)no2)[C@H](O)[C@@H](O)[C@H]1O | · | · | 1.9 | · | -3.1 | ·
CCOc1cc(/C=N/NC(=O)c2cccnc2)ccc1OCC(=O)N(C)C | 5.1 | 3.3 | -1.2 | 0.7 | 18.2 | 6.8
C[C@H]1CN([C@@H](C)CO)C(=O)CCCn2cc(nn2)CO[C@@H]1CN(C)C(=O)Nc1ccc(N2CCN(C)CC2)cc1 | · | · | 5.1 | · | 3.3 | ·
CCOC(=O)Cn1ccc(NC(=O)COc2ccc(F)cc2)n1 | -2.3 | 4.0 | 3.0 | -3.6 | -2.3 | -0.9
CCc1cc(=O)oc2c3c(cc(OCC(=O)NCCCOC)c12)OC(C)(C)CC3 | 0.9 | -0.2 | + | 0.6 | 9.5 | -3.8
COC(=O)c1c(N)n(Cc2ccc(OC)cc2)c2nc3ccccc3nc12 | -0.6 | 0.6 | 159.0* | · | 1.7 | -4.5
Cc1cc(=O)c2ccccc2[nH]1 | -0.7 | -3.1 | -0.3 | -5.5 | 4.4 | -6.7
CCc1nc2c(OCc3ccc(F)c(F)c3)cccn2c1N(C)C(=O)C1CC1 | · | · | -2.8 | · | 4.4 | ·
COc1ccccc1-c1nnc(NC(=O)c2ccc(S(=O)(=O)N(C)C)cc2)o1 | -1.9 | -20.3 | -1.7 | 2.3 | 34.5* | 44.8
COc1ccccc1OCc1cc(C(=O)NCc2ccc(N3CCCC3=O)cc2)no1 | 1.1 | 6.1 | 0.3 | 1.8 | 1.3 | 2.5
O=C1CCCC2=C1C(c1ccc(O)cc1)c1c(ccc3ccccc13)N2 (stereo unspecified) | -0.9 | 4.4 | 160.3* | -82.8 | 4.4 | 0.8
CC1=NNC(=O)C1C(c1cccc(O)c1)C(C#N)C#N (stereo unspecified) | -1.9 | -4.5 | -2.2 | 59.6* | -10.1 | 1.7
Cc1ccc(/C=C/C(=O)Nc2nccs2)o1 | 2.4 | 2.5 | 0.5 | 7.6 | 51.6* | 1.5
CCOC(=O)c1cnc2ccc(Cl)cc2c1NCCN(C)C | 20.2* | 4.8 | 3.9 | 1.8 | 11.7 | 9.7
O=[N+]([O-])c1ccc(Nc2ccccn2)c([N+](=O)[O-])c1 | -0.2 | 5.6 | 1.1 | 1.3 | 16.0 | 0.7
SMILES | Mtb UGM inh | Rv3671c inh | FBA Mtb inh | RecA intein inh | GDH-TPI counter | Mtb betalactam
CC(=O)Nc1cc(-c2cccnc2)cn2c(-c3ccc(F)cc3)cnc12 | · | · | 3.5 | · | 11.6 | ·
CCOc1cc(/C=N/NC(=O)c2ccc(N(C)S(=O)(=O)c3ccccc3)cc2)ccc1OC | -0.3 | -60.2 | 0.6 | 0.8 | 41.8* | 3.9
N#Cc1c(-c2ccc(Cl)cc2)c(C#N)c(=O)n(N)c1N | 2.1 | 3.8 | -3.6 | 3.2 | 32.7* | 0.3
COc1ccc(-c2nnc3ccc(SCC(=O)N4CCCC4)nn23)cc1 | -2.1 | 8.2 | 3.6 | -2.1 | 7.1 | -0.6
CCC(=O)Nc1cccc(-c2cnc3ccccc3n2)c1 | 2.7 | -0.1 | -0.8 | -1.1 | 30.6* | 11.8
CC1CCN(N=Nc2nc3c([nH]2)c(=O)n(C)c(=O)n3C)CC1 | · | · | -2.1 | · | 31.5* | ·
Cc1ccc(C=NNc2nc3c([nH]2)c(=O)n(C)c(=O)n3C)cc1 | · | · | 5.0 | · | 45.8* | ·
C/C(=N\Nc1nc2ccccc2[nH]1)c1ccc2c(c1)OCO2 | 1.2 | 5.4 | 1.6 | 5.1 | 31.1* | -3.8
CCc1cc(=O)oc2cc(C)cc(OCC(=O)NCC3CCC(C(=O)O)CC3)c12 (stereo unspecified) | 0.6 | 2.7 | 18.9 | -0.5 | 0.0 | -3.3
CCc1cc(=O)oc2c3c(cc(OCC(=O)NCCN4CCOCC4)c12)OC(C)(C)CC3 | 2.5 | -9.5 | 175.8* | · | 14.7 | -4.0
CC(=Cc1cccs1)C(=O)c1ccccc1 | · | · | -0.8 | · | 32.4* | ·
O=C(NCCC1=CCCCC1)c1ccc(Cl)cc1 | -0.4 | -7.3 | · | 1.5 | · | -12.8
CC12CCC(C(=O)N(CSC(=S)N/N=C\c3ccccc3)C1=O)C2(C)C (stereo unspecified) | -1.0 | 7.5 | 4.5 | -2.9 | 41.6* | 0.4
CN1C(=O)/C(=C/c2ccc(C(=O)Nc3ccc(O)cc3C(=O)O)cc2)SC1=S | 2.8 | -16.9 | -1.1 | 20.0 | 9.6 | 7.5
COC(=O)c1ccc(OC(=O)c2cccs2)cc1 | -0.7 | -2.2 | -0.5 | 26.0 | -4.3 | 19.5
Cc1ccn(CC(=O)N2CCCC(N3CCN(c4ccc(F)cc4)CC3)C2)n1 (stereo unspecified) | · | · | 3.0 | 0.2 | 1.7 | ·
CC(=O)Nc1ccc(S(=O)(=O)Nc2nc3ccc(C)cc3s2)cc1 | 6.1 | 5.6 | 2.4 | -4.1 | -8.0 | -4.1
COc1cc(C(=O)NN=Cc2ccc(N(C)C)cc2)cc(OC)c1OC | · | · | -2.0 | · | 42.5* | ·
COc1ccc(-c2ccnc3nc(/N=C/N(C)C)nn23)cc1 | 1.4 | -2.9 | · | 0.1 | · | -3.9
COc1cc(F)ccc1-c1csc(C(NC(C)=O)c2ccc(F)c(F)c2)n1 (stereo unspecified) | · | · | -2.8 | · | -5.3 | ·
CC1CC(C)CN(S(=O)(=O)c2ccc3oc(=O)ccc3c2)C1 (stereo unspecified) | -0.5 | -3.1 | -0.3 | 0.4 | 4.1 | -18.5
CS(=O)(=O)Nc1ccc(C(=O)N2CC(=O)Nc3ccccc32)cc1 | 0.3 | · | -2.0 | 0.6 | 0.5 | 0.0
CN(C)S(=O)(=O)c1ccc(NC(=O)Cn2nc(-c3ccc4c(c3)OCCO4)ccc2=O)cc1 | · | · | 1.2 | · | 0.0 | ·
